Compounds with a hit are over-represented: about 3% of the library has one in this group of screens.
14-3-3 Bad inh – disrupts binding of bovine 14-3-3 zeta to phospho-Bad peptide. TR-FRET 14-3-3zeta/Dy647-pBad peptide displacement, 1 h. 220,000 compounds, 0.71% hits. inhibition, % at 21.7 µM. P63103. AID 781;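 active means inhibition above about 70%, limit read from the data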;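 further: 0% = full 14-3-3 plus peptide FRET controls and 100% = background without 14-3-3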
Target sequence (P63103 whole entry, looked up): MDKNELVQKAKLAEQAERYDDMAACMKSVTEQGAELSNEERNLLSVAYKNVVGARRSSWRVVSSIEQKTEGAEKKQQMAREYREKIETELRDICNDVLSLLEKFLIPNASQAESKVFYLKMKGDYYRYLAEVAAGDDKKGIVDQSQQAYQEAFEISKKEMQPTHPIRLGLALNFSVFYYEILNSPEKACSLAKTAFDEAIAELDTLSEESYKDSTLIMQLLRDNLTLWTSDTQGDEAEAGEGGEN
Mcl1-Bid inh – disrupts binding of human Mcl-1 to Bid peptide | inhibition, % at 21.7 µM | AID 1021 | TR-FRET Mcl-1/Bid-Dy647 peptide binding, 1536-well | 220,000 compounds, 0.97% hits | Q07820;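 active means compounds that cut the binding signal by more than half at the single screening dose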;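 further: His-tagged Mcl-1 with europium anti-His antibody binding Bid BH3 peptide; 0% = Mcl-1 plus peptide wells and 100% = peptide-only wells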
Target sequence (Q07820 whole entry, looked up): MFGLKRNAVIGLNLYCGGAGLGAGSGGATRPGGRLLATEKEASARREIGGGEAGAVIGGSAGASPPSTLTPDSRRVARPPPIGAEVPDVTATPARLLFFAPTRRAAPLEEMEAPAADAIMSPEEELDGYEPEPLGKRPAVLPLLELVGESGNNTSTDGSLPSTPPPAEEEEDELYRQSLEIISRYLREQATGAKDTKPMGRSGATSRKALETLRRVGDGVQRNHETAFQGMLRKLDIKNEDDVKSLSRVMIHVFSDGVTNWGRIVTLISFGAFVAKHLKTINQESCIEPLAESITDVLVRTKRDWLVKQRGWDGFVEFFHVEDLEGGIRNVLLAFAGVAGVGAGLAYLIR
Arbovirus inh – antivirals against arbovirus infection | arbovirus infection cell-based antiviral screen | inhibition, % at 10 µM | 200,000 compounds, 0.37% hits | AID 1251; in the data active means inhibition above about 30%
Mcl1 Noxa PPI – disrupts binding of human Mcl-1 to Noxa peptide; TR-FRET Mcl-1/Noxa peptide binding, 2 h; 220,000 compounds, 1.5% hits; inhibition, % at 21.7 µM; Q07820;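 active means compounds that cut the protein-peptide binding signal by more than 50% relative to plate controls in a single-dose test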;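 further: His-tagged Mcl-1 with rhodamine Noxa BH3 peptide and terbium anti-His antibody; 0% = Mcl-1 plus Noxa peptide wells and 100% = peptide-only wells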
Mcl-1 Bim block – human Bim-Mcl-1 interaction inhibition; 190,000 compounds, 0.1% hits; Bead-based flow cytometry, Bim peptide-Mcl-1 binding; inhibition, % at 10 µM; Q07820; in the data active means inhibition above about 40%;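 further: 0% = no compound tracer wells and 100% = peptide blocker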
* hit, by the source's call; x = no result given; + = active, no number; [ ] = remark or other dose.

SMILES	14-3-3 Bad inh	Mcl1-Bid inh	Arbovirus inh	Mcl1 Noxa PPI	Mcl-1 Bim block
COC(=O)c1[nH]c2ccc(Br)cc2c1NC(=O)CN1CCCCC1CCO (centres undefined)	90.9*	-49.1	-0.9	-1.6	-3.0
O=C(O)COC(=O)C1C(c2ccccc2)C(C(=O)O)C1c1ccccc1 (centres undefined)	-11.5	-3.2	4.6	14.6	1.0
Cn1cccc1CNC1CCCCC1	-6.2	-28.1	1.9	-3.6	-4.0
COC(=O)c1c(NC(=O)c2cnccn2)sc2c1CCC2	-0.9	96.7*	-2.8	13.9	0.0
CC(=O)c1c(C)[nH]c(C(=O)OCc2nnc(-c3ccccc3)o2)c1C	1.2	51.3*	13.6	-15.4	-2.0
Fc1ccc(Br)cc1C1C=C(c2ccc(Br)s2)Nc2ncnn21 (centres undefined)	-8.7	-34.0	36.7*	-4.6	-4.0
COc1ccc(NC(=O)CSc2nc3ccc(OC)cc3[nH]2)cc1	3.5	-58.6	x	8.2	x
NC1=NC(c2ccccc2)N=C(Nc2ccccc2)N1 (centres undefined)	-5.3	-14.1	x	-0.8	x
O=C(COc1ccccc1[N+](=O)[O-])N/N=C/c1ccc(O)c([N+](=O)[O-])c1	-1.7	-8.9	-21.1	2.3	0.0
Oc1cccc(-c2nc3ccc4ccccc4c3c3c2CCC3)c1	6.4	-10.5	-38.0	21.2	-2.0
C=C(C)CN(CC)C(=O)CSc1nc(O)cc(=O)n1C1CCCC1	-11.8	-45.6	30.1*	17.8	0.0
O=C1CCNc2c(Cl)cc(Cl)cc21	-16.3	-15.8	x	3.8	x
CC1(OC(=O)c2ccc(Cl)nc2)C(=O)C=C2C=C3CCCN3C=C2C1=O (centres undefined)	3.6	-105.7	x	58.7*	x
Cc1nc(Nc2ccc(C(=O)O)cc2)sc1-c1ccccc1	-5.0	-35.1	-14.6	21.0	0.0
CN(C)CC(C)(C)CNC(=O)C1CCN(Cc2ccccc2O)CC1	43.0	58.5*	20.0	20.4	0.0
CCNC(=O)Cn1cc(C(F)(F)F)cc(Cl)c1=O	3.6	-3.6	x	2.6	x
COc1ccc2[nH]c(C)c(CCNC(=S)Nc3cc(C)cc(C)c3)c2c1	-8.9	-14.8	-3.9	3.8	-2.0
CCn1nc(C)c(NC(=O)Nc2cccc(Cl)c2Cl)c1C	-0.7	-20.9	32.5*	14.6	-3.0
CC(=O)Nc1ccc(S(=O)(=O)NC2(C(F)(F)F)C(=O)Nc3c2c(=O)[nH]c(=O)n3Cc2cccnc2)cc1 (centres undefined)	0.8	-78.5	5.7	56.4*	-2.0
Cc1ccc(Cn2nc(C)c(NC(=O)CSc3nc4c(c(C(F)(F)F)n3)CCc3ccccc3-4)c2C)cc1	66.1	74.2*	-2.6	34.2	-3.0
S=C(NNc1ccnc2cc(Cl)ccc12)Nc1ccc(Cl)cc1Cl	91.6*	62.0*	x	84.7*	x
N#Cc1ccsc1NC(=O)CSc1nnnn1-c1ccc(O)cc1	-1.2	-17.2	-1.9	66.4*	-1.0
Cc1ccc(O)c(C(CC(=O)NC2CCCCC2)c2ccccc2)c1 (centres undefined)	-1.7	-2.8	-0.9	9.7	-2.0
CC(/C=N/NC(=O)c1cc(-c2cccn2C)n[nH]1)=C\c1ccccc1	94.7*	-23.4	x	8.1	x
Oc1cc2c(cc1O)C1c3ccc(O)c(O)c3OCC1(O)C2 (centres undefined)	26.6	-64.7	2.5	82.3*	8.0
SMILES	14-3-3 Bad inh	Mcl1-Bid inh	Arbovirus inh	Mcl1 Noxa PPI	Mcl-1 Bim block
O=C(O)CCCCC1CCSS1 (centres undefined)	99.2*	97.2*	-20.1	73.7*	-2.0
FC(F)(F)c1cccc(Cn2nnnc2-c2cccc(C(F)(F)F)c2)c1	6.5	0.7	-5.4	-5.4	-1.0
CCN(CC)S(=O)(=O)c1ccc(N(C)Cc2cccnc2)nc1	5.3	19.6	4.9	46.5	-4.0
O=C(O)c1ccc(-c2ccc(/C=N/Nc3ccc([N+](=O)[O-])cc3)o2)cc1	-2.8	-49.2	x	61.7*	x
Cc1cc(C)n(/N=C/c2cc([N+](=O)[O-])ccc2O)c(=O)c1	-4.0	-4.5	4.9	-0.7	1.0
O=C(Nc1nnc(SCC(=O)N2CCCCC2)s1)C1CCCCC1	5.5	-31.6	3.4	4.6	-5.0
O=C(NC(Cc1ccccc1)C(=O)O)c1ccccc1 (centres undefined)	1.7	-5.2	-2.3	11.2	0.0
Cc1cc(=O)oc2cc(OCC3CC(c4ccc(Cl)cc4)=NO3)ccc12 (centres undefined)	-2.2	18.9	-14.4	-26.1	0.0
COCCCNC(=O)/C(C#N)=C/c1ccc(OCC(=O)O)c(OC)c1	25.6	32.2	1.4	99.6*	1.0
COc1cccc(C(=O)/C=C/Nc2ccc(S(=O)(=O)Nc3onc(C)c3C)cc2)c1	-0.8	-12.2	4.6	2.2	66.0*
CN1CCN(c2ccc([N+](=O)[O-])cc2NC(=O)c2ccccc2)CC1	77.0*	-32.3	13.4	12.9	0.0
COc1ccc(CCNC(=O)CCc2ccc(S(=O)(=O)NCC(C)C)cc2)cc1OC	-4.4	-45.4	1.5	5.1	1.0
CCC(=O)Nc1ccccc1C(=O)OCC(=O)c1cccc2ccccc12	85.3*[fluorescence artefact?]	3.6	-6.1	-2.9	-1.0
Cc1ccc2nc(-c3ccc(NC(=O)COC(=O)c4ccc(Br)o4)cc3)sc2c1	3.2	17.4	-25.7	13.0	-5.0
Cc1cccc(NC(=O)Cn2cnc3ccccc3c2=O)c1C	92.4*	-6.4	-2.0	1.6	2.0
Cc1cccc(NC(=O)CSc2nnc(-c3ccco3)c(-c3ccco3)n2)c1	20.3	-18.5	-6.5	96.4*	-1.0
CSC1=N/C(=C/c2cccnc2)C(=O)N1Cc1ccccc1	-5.4	-23.4	x	-42.2	x
CCOC(=O)N1CCN(c2ccc(C(=O)CC)cc2F)CC1	-11.1	-10.8	8.3	-3.7	3.0
Clc1ccc2nc(CN3CCCc4ccccc43)cn2c1	5.7	100.3*	15.3	47.0	-4.0
COCCSc1nnc(NC(=O)C2CCCCC2)s1	-1.5	0.6	31.7*	13.8	-4.0
CCCCN1C(=O)c2ccc(C(=O)NCCN3C(=O)S/C(=C\c4cccnc4)C3=O)cc2C1=O	-4.2	-5.9	6.7	15.6	-2.0
O=C(c1ccco1)N1CCN(Cc2ccc(Cl)cc2)CC1	78.2*	31.1	-0.1	17.9	-1.0
CCCCCC(=O)NN1C(=S)N(c2ccc(OC)cc2)C(=O)C1CC(=O)Nc1ccccc1 (centres undefined)	-6.6	-48.9	x	21.6	x
O=C(/C=C/c1ccco1)N1CCc2ccccc21	-3.8	-31.1	-3.6	19.1	0.0
COCCCN=C1NN=C(c2cc(C)n(-c3ccccc3)c2C)CS1	-8.0	-12.5	2.9	10.9	-9.0
Cc1cc(-c2ccco2)n2c(nc3ccccc32)c1C#N	-11.8	96.3*	-1.2	-8.6	0.0
COC(=O)C1=C(C(=O)OC)C(c2cc(Br)ccc2O)c2sc(=O)[nH]c2S1 (centres undefined)	-11.1	7.1	-0.1	87.0*	-1.0
Nc1ccc(-c2cc(N)n(-c3ccccc3)n2)cc1	81.0*	-3.8	-5.7	34.1	-3.0
CC(=O)Nc1ccc(S(=O)(=O)NC2(C(F)(F)F)C(=O)Nc3c2c(=O)[nH]c(=O)n3C)cc1 (centres undefined)	30.4	-76.8	4.7	-34.4	-2.0

From PubChem BioAssay
